The whole screen tested about 56,000 compounds, of which about 710 (1.3%) were called active. What follows is part of a selection rich in actives, with near analogues and random picks from the rest. Values without a mark were called inactive.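 Rule for the calls: active = inhibition above the mean inhibition of all tested compounds plus 3 SD (cut at about 28% in these data); inactive = the rest.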

The assay in a line: cytotoxicity toward Jurkat T cells, primary screen, cytotoxicity control, cell-based, Jurkat E6.1, 60K MLSMR library (AID 463). Particulars: Jurkat E6.1 viability, ATP luminescence, 48 h; at 4 µM; hits give high values.
On to `CC1CN(c2cc(=O)n(-c3cccc(Br)c3)c(=O)[nH]2)CC(C)O1` (centres undefined), for which the inhibition is 1.2%.

For the compound `COc1ccc(OC)c(N=Cc2c(O)[nH]c3ccccc23)c1`, the inhibition was -1%. Next, `CN(C)c1nc(N)nc(CSc2nnnn2-c2cccc3ccccc23)n1`: 66.2% (active).

`Nc1nnc(SCCN2C(=O)c3ccccc3S2(=O)=O)s1`: the inhibition was -1%.

Turning to `CC(=O)Oc1ccc(C)cc1N1C(=O)c2ccc(C(=O)O)cc2C1=O`, the inhibition is -10.1%. As for `O=C(Cn1cnc2c(cnn2-c2ccc(F)cc2)c1=O)NCCc1ccccc1`, the inhibition is -3%. In the case of `C=CCn1c(=N)n(CC(O)COc2ccc(OC)cc2)c2ccccc21` (centres undefined) it was -0.5%; in that of `Cc1cc(C)cc(N(CC(=O)Nc2c(C)n(C)n(-c3ccccc3)c2=O)S(C)(=O)=O)c1`, -5.2%; in that of `O=C1CCC(C(=O)Nc2ccc(OC(F)F)cc2)N1` (centres undefined), 0.7%. With `COC(=O)C1C(=O)c2c([nH]c(C(=O)OCCSC)c2C)CC1C` (centres undefined), the inhibition is -3.9%. Next, `COc1ccc(-n2nnc3c(=O)n(CC(=O)OCc4ccccc4)cnc32)cc1`: 7%. Next, `O=C(Nc1ccc2c(c1)nc1n2CCCCC1)c1cc(S(=O)(=O)N2CCOCC2)ccc1Cl`: 34.5% (active); `O=C1CCCN1CCCNc1ncnc2c1[nH]c1ccccc12`: 2.2%; `CC1(C)CC(=O)C(C=NCCC2=CCCCC2)=C(O)C1`: 2%.

Turning to `Cc1cc(/C=N/n2cnnc2)c(C)n1-c1ccc2ncccc2c1`, the inhibition was 1%. In the case of `COc1cc(N=Cc2c(O)[nH]c3ccccc23)cc(OC)c1OC` it was 63% (active). With `O=C(O)c1ccc(F)c(S(=O)(=O)Nc2ccccc2)c1`, the inhibition is 6.8%. In the case of `O=C(O)CCSc1nnc(-c2ccccc2)n1-c1ccccc1` it was -2.8%. Consider `O=C(Nc1nc(-c2ccc3c(c2)OCO3)cs1)c1ccncc1`, for which the inhibition was 44% (active). Regarding `Cc1ccc(OCC(=O)Nc2ccc(-c3nc4ncccc4o3)cc2)cc1`, the inhibition was -9.9%. Turning to `O=S(=O)(Nc1ccc2nc(-c3ccco3)[nH]c2c1)c1ccccc1`, the inhibition is 4.2%. For the compound `COc1ccc(C)c(Cn2c(-c3nonc3N)nc3ccccc32)c1`, the inhibition is 75.3% (active). Next, `COc1ccc(Cn2nnc3c(=O)[nH]c(C4CCN(C(=O)c5ccccc5Cl)CC4)nc32)cc1`: -2.8%; `Cn1c(=O)cc(OCCCC(=O)N2CCN(Cc3ccc4c(c3)OCO4)CC2)c2ccccc21`: 1.1%.

Regarding `c1cnn(-c2cc(N3CCOCC3)ncn2)c1`, the inhibition is -0.2%. Next, `Cn1c(CN2CCOCC2)nc2cc(NC(=O)c3ccc(Cl)cc3)ccc21`: 86.9% (active); `Cc1ccccc1C(=O)NCCN=C1NS(=O)(=O)c2ccccc21`: 3.3%.

As to `Cc1nc(CNS(=O)(=O)c2ccc(Oc3ccccc3)cc2)cs1`, the inhibition was 35.6% (active). Turning to `COc1ccccc1-n1nnnc1S(=O)(=O)Cc1ccc(Cl)cc1`, the inhibition is 53.4% (active). As to `CCOC(=O)COc1ccc(Cl)cc1C1NC(=O)NC(C)=C1C(C)=O` (centres undefined), the inhibition is -2.2%. Next, `COC(=O)COc1ccc(S(=O)(=O)Nc2ccc(NC(C)=O)cc2)cc1`: -9.6%; `O=C(c1cccc(S(=O)(=O)N2CCOCC2)c1)N1CCOCC1`: 0%.

For the compound `CC1CCCN(Cc2nc3c(c(=O)n(C)c(=O)n3C)n2CC(=O)c2ccccc2)C1` (centres undefined), the inhibition was 4.9%. Regarding `COc1ccc(-n2nnnc2SCC(=O)c2ccc(OC)c(OC)c2)cc1`, the inhibition was 7.1%. In the case of `CCOC(=O)C1CCN(C(c2cc3cc(C)cc(C)c3[nH]c2=O)c2nnnn2C2CCCCC2)CC1` (centres undefined) it was -0.3%; in that of `C=C(C)COc1ccc(-c2n[nH]c(C)c2-c2ccccc2OC)c(O)c1`, 5.8%. In the case of `CCOc1cccc(-c2nnc3sc(COc4ccc(OC)cc4)nn23)c1` it was -3%.

On to `O=C(CC1N=C2c3ccccc3N=C(SCc3ccccc3Cl)N2C1=O)NCc1ccco1` (centres undefined), for which the inhibition was 8%. Next, `COc1ccc2[nH]c3ccc(OC)cc3c2c1`: -4.4%.

Take `CCOC(=O)CSc1nnc(-c2cccc(Br)c2)o1`: the inhibition was -6.1%. With `COc1ccc(OC)c2c1sc(=NC(=O)CN1C(=O)CCC1=O)n2C`, the inhibition is 1.4%. Next, `COc1ccc(NC(=O)c2cccc(NC(=O)c3ccco3)c2)c(OC)c1`: -4.5%.

On to `O=C(CS(=O)(=O)c1cn(Cc2ccc(Cl)cc2)c2ccccc12)N1CCOCC1`, for which the inhibition was 5.9%.

Regarding `CCN(CC)C(=O)CSc1nnc(-c2ccc(S(=O)(=O)NCc3ccccc3Cl)cc2)o1`, the inhibition is -7.3%. Regarding `CC(=O)c1ccc(Oc2cc(C)nc(-n3nc(C)cc3C)n2)cc1`, the inhibition was 97.7% (active). In the case of `CS(=O)(=O)N1CCN(C(=O)c2cc3ccccc3oc2=O)CC1` it was -5.4%; in that of `Cc1cnc(C(=O)OCC(=O)Nc2ccc(Cl)cc2Cl)cn1`, 7.4%; in that of `CCOc1cc(C(=O)N2CCc3cc(OC)c(OC)cc3C2)ccc1OC(F)F`, 98.3% (active). In the case of `C=C(C)COc1ccc(-c2n[nH]c(C)c2-c2ccccc2)c(O)c1`, the inhibition was 22.9%. Turning to `C=CCn1c(CSc2nc3ccccc3s2)nnc1SCC(=O)NCc1ccco1`, the inhibition was 0.8%. Next, `CC(=O)N1CCN(C(=O)c2cccc(S(=O)(=O)Nc3ccc(C)cc3)c2)CC1`: -0.6%; `COc1ccc(NS(=O)(=O)c2ccc(NC(C)=O)cc2)cc1OC`: 31.3% (active). In the case of `O=c1c2ccccc2nc(CSc2nnnn2-c2ccccc2)n1-c1ccccc1` it was -1.7%. Next, `COc1ccc(S(=O)(=O)N2CCOCC2)cc1C(=O)Nc1nc2ccccc2s1`: -2.5%. `CC(=O)Oc1cccc(N2C(=O)C3CC=C(Cl)CC3C2=O)c1` (centres undefined): the inhibition is -1.4%.

Turning to `COc1ccccc1-n1c(CNC(=O)c2ccccc2)nnc1SCC(=O)Nc1nnc(C)s1`, the inhibition is -6.1%.

Regarding `O=C(CSc1nnc(-c2cccs2)n1-c1ccccc1)NCc1ccco1`, the inhibition was -1.7%. In the case of `CCOC(=O)C1=C(C)NC(C)=C(C(=O)OCC)C1C1=COCCO1` it was -5.9%; in that of `NC(=O)CSC1=Nc2ccccc2C2=NC(CCC(=O)NCc3ccc(F)cc3)C(=O)N12` (centres undefined), 4.5%. Next, `CCN(c1ccccc1)S(=O)(=O)c1ccc(N)cc1`: -3.3%; `O=C1N(Cc2ccc3c(c2)OCO3)c2ccccc2C1(O)c1c[nH]c2ccccc12` (centres undefined): -8.9%; `Cc1ccccc1OCC(=O)Nc1ccc(N2CCN(C(=O)C(C)C)CC2)c(Cl)c1`: 30.2% (active). In the case of `CCOc1ccc(Cn2nnc(C(=O)Nc3ccc(OC)cc3OC)c2N)cc1` it was -5.8%; in that of `C=CCn1cnc2scc(-c3ccccc3)c2c1=O`, -3%.

By inhibition is commonly meant the drop in the measured response relative to a control, in per cent.

These data come from PubChem BioAssay AID463 (The Scripps Research Institute Molecular Screening Center, 2006).
